One assay concerns HeLa. The assay is described as follows: Primary qHTS to identify gynecologic anti-cancer compounds using libraries of approved drugs and bioactive compounds (AID 1345084). Further: nearly all actives have a fitted effect of over 55% in size. The conditions noted are these: Gynecologic cancer cell panel viability, ATPlite luminescence, 48 h; series mostly up to 57.5 µM. The method in brief:
(§1)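 ATP-based viability (ATPlite), 1,000 cells/well, 16 h pre-incubation, 48 h compound at 37 C, 5% CO2, 15 min RT before read.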
Background: qHTS replaces the single test concentration by a dilution series.

The next assay concerns Hek293T. Described as above. The following applies: Gynecologic cancer cell panel viability, ATPlite luminescence, 48 h, control line for the selectivity index; series mostly up to 57.5 µM. Summed up: as §1
Another assay has as its system JEG-3. The assay is described as above. The following applies: Gynecologic cancer cell panel viability, ATPlite luminescence, 48 h; series mostly up to 57.5 µM. The method in brief: as §1
Another assay deals with OV90. The description is as above. The following applies: Gynecologic cancer cell panel viability, ATPlite luminescence, 48 h; series mostly up to 57.5 µM. The method in brief:
as §1
A general note: In ATP-based viability assays light output follows the ATP content of the culture.

In the next assay the test system is PA-1. The description is as above. The conditions noted are these: Gynecologic cancer cell panel viability, ATPlite luminescence, 48 h; series mostly up to 57.5 µM. The method in brief: as §1
A further assay concerns SKOV3. The assay is described as above. The following applies: Gynecologic cancer cell panel viability, ATPlite luminescence, 48 h; series mostly up to 57.5 µM. The method in brief:
as §1

The subject of a further assay is Tov-21-G. The assay is described as above. The conditions noted are these: Gynecologic cancer cell panel viability, ATPlite luminescence, 48 h; series mostly up to 57.5 µM. The method in brief: as §1
The next assay relates to Tov112D. Described as above. The following applies: Gynecologic cancer cell panel viability, ATPlite luminescence, 48 h; series mostly up to 57.5 µM. Summed up: as §1
A short description of assay [1]: Drug repurposing screens with cells derived from glioblastoma tumor samples (AID 1345199). Further: nearly all actives have a fitted effect of over 40% in size. Further: potency means the concentration at half of the fitted maximal effect. The following applies: GBM patient neurospheres viability, ATP luminescence, 48 h. The method in brief: (§2)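 Four patient lines of CD133+ GBM neurospheres were screened at several concentrations; hits were retested in those lines plus three slower-growing GBM lines, using 48-hour treatment and ATP-based viability.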

The subject of another assay is astro. The assay is described as above. The conditions noted are these: viability, ATP luminescence, 48 h; series mostly up to 45.9 µM. The method in brief:
as §2

Where [2] appears, read: at 45.9 µM (top of the series), tumour line B.
The mark [3] stands for this setting: at 45.9 µM (top of the series), tumour line D.
Where [4] appears, read: at 46 µM (top of the series), tumour line A.
The mark [5] stands for this setting: at 46.1 µM (top of the series), tumour line C.
[6] abbreviates: at 20 µM (top of the series), tumour line C.
Setting [7] is: at 21.2 µM (top of the series), tumour line B.
[8] abbreviates: at 21.2 µM (top of the series), tumour line D.
Where [9] appears, read: at 21.3 µM (top of the series), tumour line A.

Each structure is given as a SMILES string. Several values for one entry are separate records, joined by “and”; a condition that tells them apart may be missing. Equal entries are not always repeated. Records with an inconclusive call do not appear. Values without a mark were called inactive. Activity calls are given as the source filed them. The call rests on the fitted dose curve; in most records, active means well fitted curve in the direction sought with a large enough effect; inconclusive means small, poorly fitted or top-dose-only effect, or another doubt; inactive means no such curve, though single readings can be large; an effect the other way counts as inactive or inconclusive.
On the % scale 0 is the no-effect control and ±100 the full control effect.

Consider `O=C(O)CN1C(=O)c2cccc3cccc(c23)C1=O`, for which the Potency entry in the assay on HeLa, in the assay on Hek293T, in the assay with JEG-3, in the assay with OV90, with PA-1 and in the assay with SKOV3 was “inactive” throughout. For the same molecule, the Potency result in the assay on Tov-21-G, in the assay with Tov112D and in the assay with astro was “inactive” throughout. In addition, the activity, negative = cell killing was -8.91% in assay [1] (setting [2]), -13.3% in [1] (setting [3]), -27.1% in [1] (setting [4]) and -19.2% in assay [1] (setting [5]).
As for `O=C1OC(OC(=O)c2cccnc2Nc2cccc(C(F)(F)F)c2)c2ccccc21` (stereo not given), the Potency result in the assay with HeLa, in the assay with Hek293T, with JEG-3, in the assay with OV90, in the assay with PA-1 and with SKOV3 was “inactive” in each case. The Potency entry with Tov-21-G and in the assay on Tov112D was “inactive” throughout. For the same molecule, the activity, negative = cell killing is -18.8% in assay [1] (setting [2]) and 3.71% in assay [1] (setting [3]).
For the molecule `CCCCCCCCCCCCCCCCCCOCC(O)CO` (stereo not given), the Potency result in the assay on HeLa, in the assay with Hek293T, in the assay with JEG-3, in the assay with OV90, in the assay with PA-1 and in the assay on SKOV3 was “inactive” in each case. Further, the Potency result in the assay with Tov-21-G, in the assay with Tov112D and in the assay on astro was “inactive” in each case. The activity, negative = cell killing is 0.27% in assay [1] (setting [2]), 9.38% in [1] (setting [3]), -23.8% in assay [1] (setting [4]) and 24.6% in [1] (setting [5]).
For the molecule `N[C@@H](CSCCCO)C(=O)O`, the Potency entry with HeLa, in the assay on Hek293T, in the assay with JEG-3, with OV90, in the assay with PA-1 and in the assay with SKOV3 was “inactive” throughout. Moreover, the Potency result in the assay with Tov-21-G, in the assay with Tov112D and in the assay on astro was “inactive” throughout. The activity, negative = cell killing in assay [1] (setting [2]) is 0.365%; in [1] (setting [3]), -10%; in [1] (setting [4]), -27%; in assay [1] (setting [5]) it was -8.48%.
Take `O=C1O[C@H]([C@@H](O)CO)C(O)=C1O`: the Potency entry in the assay on HeLa, in the assay with Hek293T, in the assay on JEG-3, with OV90, in the assay on PA-1 and in the assay on SKOV3 was “inactive” in each case. In addition, the Potency result with Tov-21-G, with Tov112D and in the assay on astro was “inactive” in each case. The activity, negative = cell killing in [1] (setting [2]) was -10.4% and -5.65%; in [1] (setting [3]), -12.1% and -20.9%; in assay [1] (setting [4]), -0.597%; in [1] (setting [5]), -3.99% and -11%.
Regarding `Oc1ccc(C(O)CNCCCCCCNCC(O)c2ccc(O)c(O)c2)cc1O` (stereo not given), the Potency result with HeLa, with Hek293T, with JEG-3, in the assay on OV90, with PA-1 and with SKOV3 was “inactive” throughout. In addition, the Potency result in the assay on Tov-21-G and in the assay with Tov112D was “inactive” each time. Moreover, the activity, negative = cell killing in assay [1] (setting [2]) was -10.1%; in assay [1] (setting [3]) it was -27.7%.
For `Cc1ncc([N+](=O)[O-])n1CC(O)CCl` (stereo not given), the Potency entry in the assay with HeLa, with Hek293T, with JEG-3, in the assay on OV90, with PA-1 and with SKOV3 was “inactive” in each case. The Potency entry with Tov-21-G, in the assay with Tov112D and with astro was “inactive” throughout. The activity, negative = cell killing in [1] (setting [6]) was -11.2%; in [1] (setting [7]) it was -18%; in [1] (setting [8]), -1.81%; in [1] (setting [9]), -11.7%.
For `CC1(C)S[C@@H]2[C@H](NC(=O)Cc3ccccc3)C(=O)N2[C@H]1C(=O)O` (tested in a mixture with another compound), the Potency entry with HeLa, in the assay on Hek293T, with JEG-3, in the assay on OV90, in the assay with PA-1 and in the assay with SKOV3 was “inactive” in each case. Also, the Potency entry in the assay with Tov-21-G, in the assay on Tov112D and in the assay with astro was “inactive” in each case. For the same molecule, the activity, negative = cell killing in assay [1] (setting [2]) was -3.74%; in assay [1] (setting [3]), -13.1%; in [1] (setting [4]), -22.7%; in assay [1] (setting [5]) it was -9.44%.
Regarding `OCC(CO)N[C@H]1C[C@](O)(CO)[C@@H](O)[C@H](O)[C@H]1O`, the Potency result in the assay with HeLa, with Hek293T, with JEG-3, with OV90, in the assay with PA-1 and with SKOV3 was “inactive” in each case. Further, the Potency result in the assay on Tov-21-G, with Tov112D and with astro was “inactive” each time. The activity, negative = cell killing was -9.88% in assay [1] (setting [2]), 10.9% in assay [1] (setting [3]), -13.3% in assay [1] (setting [4]) and -4.04% in assay [1] (setting [5]).
For `CC1=C(/C=C/C(C)=C/C=C/C(C)=C/C(=O)O)C(C)(C)CCC1`, the Potency entry with HeLa, in the assay with Hek293T, with JEG-3, with OV90, in the assay on PA-1 and with SKOV3 was “inactive” each time. Moreover, the Potency entry in the assay with Tov-21-G and with Tov112D was “inactive” in each case. Besides, the activity, negative = cell killing in assay [1] (setting [2]) is -21.7%; in assay [1] (setting [3]), -18.7%; in assay [1] (setting [5]), -15.9%.
`CC(O)COc1ccccc1` (stereo not given): the Potency result with HeLa, in the assay with Hek293T, in the assay on JEG-3, with OV90, in the assay with PA-1 and in the assay with SKOV3 was “inactive” throughout. Also, the Potency entry in the assay on Tov-21-G, in the assay on Tov112D and in the assay on astro was “inactive” throughout. Moreover, the activity, negative = cell killing in assay [1] (setting [2]) is -16.3%; in assay [1] (setting [3]) it was 2.5%; in assay [1] (setting [4]), -19.2%; in assay [1] (setting [5]), -0.412%.
As for `CC(C)(C(=O)O)c1ccc(C(O)CCCN2CCC(C(O)(c3ccccc3)c3ccccc3)CC2)cc1` (stereo not given), the Potency result with HeLa, with Hek293T, in the assay with JEG-3, in the assay with OV90, in the assay with PA-1 and in the assay on SKOV3 was “inactive” throughout. Moreover, the Potency entry with Tov-21-G, in the assay on Tov112D and with astro was “inactive” each time. The activity, negative = cell killing was 0.768% in [1] (setting [2]), 0.91% in assay [1] (setting [3]), -18.8% in assay [1] (setting [4]) and 14% in assay [1] (setting [5]).
Turning to `CCOc1ccc2ccccc2c1C(=O)N[C@@H]1C(=O)N2[C@@H]1SC(C)(C)[C@@H]2C(=O)O`, the Potency entry in the assay on HeLa, in the assay on Hek293T, in the assay on JEG-3, in the assay on OV90, with PA-1 and with SKOV3 was “inactive” in each case. Moreover, the Potency result in the assay on Tov-21-G, in the assay with Tov112D and in the assay with astro was “inactive” each time. Also, the activity, negative = cell killing in assay [1] (setting [6]) was 10.1%; in [1] (setting [7]), -3.6%; in assay [1] (setting [8]) it was -26.3%; in [1] (setting [9]), -12.7%.
`CN(C)CCOC(C)(c1ccccc1)c1ccccn1` (stereo not given): the Potency result in the assay with HeLa, in the assay on Hek293T, in the assay on JEG-3, in the assay with OV90, in the assay on PA-1 and with SKOV3 was “inactive” each time. For the same molecule, the Potency result in the assay with Tov-21-G, with Tov112D and with astro was “inactive” throughout. Also, the values for the activity, negative = cell killing in assay [1] (setting [2]), in [1] (setting [3]) and in [1] (setting [5]) were -6.13%, -4.11% and -0.022%, respectively. In addition, the Potency in assay [1] (tumour line A) was 15.8 µM (active).
Turning to `CC1CC(OC(=O)C(O)c2ccccc2)CC(C)(C)N1C` (stereo not given), the Potency entry in the assay on HeLa, in the assay on Hek293T, with JEG-3, in the assay with OV90, in the assay with PA-1 and in the assay on SKOV3 was “inactive” in each case. For the same molecule, the Potency entry in the assay on Tov-21-G, with Tov112D and in the assay with astro was “inactive” each time. Further, the activity, negative = cell killing in [1] (setting [6]) is 14.2%; in assay [1] (setting [7]) it was 1.64%; in [1] (setting [8]), -6.11%; in [1] (setting [2]) it was -1.01%; in assay [1] (setting [3]), 1.15%; in assay [1] (setting [4]), -25.8%. The activity, negative = cell killing in assay [1] (setting [5]) is -11%.

The record behind these values is PubChem BioAssay (NCATS).
